PubChem BioAssay AID1650 (Southern Research Specialized Biocontainment Screening …, 2009)
Potency and affinity values are given separately. The source made the active and inactive calls. Entries that show only a call come without a potency. The rule behind the calls is not given here.

Test: host cell cytotoxicity of antiviral hits, dose response, cytotoxicity control for West Nile virus antiviral project, secondary assay (AID 1650)
Conditions: Mammalian host cell viability, cytotoxicity counter-screen; series mostly up to 10 µM

Row | Structure (SMILES) | outcome
1 | CCn1cc(C(=O)NCc2ccc3c(c2)OCO3)c(=O)c2cc(F)c(N3CCN(C(=O)c4ccco4)CC3)cc21 | inactive
2 | Cn1c(=O)n(CCCOc2ccc(Br)cc2)c2ccccc21 | inactive
3 | Cn1cc(CN2CCCC(C(=O)Nc3cccc(-c4cc5ccccc5[nH]4)c3)C2)cn1 (stereo unspecified) | inactive
4 | Cc1nn(CC(=O)NCc2ccc(OC(C)C)cc2)c(=O)c2cc(-c3ccccc3)nn12 | inactive
5 | CCn1ncc(CN2CCC(C(=O)Nc3cccc(-c4cccc(F)c4)c3)CC2)c1C | inactive
6 | CCN(CC)CCC(c1cc(OC)c(OC)c(OC)c1)c1c(OC)cc(OC)c2c(-c3ccccc3)cc(=O)oc12 (stereo unspecified) | inactive
7 | O=C(Nc1ccc(-n2ccc(C(F)(F)F)n2)cc1)Nc1cccc(Cl)c1 | inactive
8 | CCN(CC)CCn1c(=N)n(CC(=O)c2ccc(Br)s2)c2ccccc21 | inactive
9 | CCCN1CCN(CCCNC(=O)c2cc3c(s2)-c2ccccc2OC3)CC1 | inactive
10 | CCc1nn(CC(=O)NC2CCN(Cc3ccccc3)CC2)c(=O)c2cc3cc(F)ccc3n12 | inactive
11 | COc1cccc(/C=N/NC(=O)c2cc(-c3cccn3C)n[nH]2)c1O | inactive
12 | O=C1Nc2cc(C(=O)NCCCN3CCOCC3)ccc2S/C1=C/c1cccc(Cl)c1 | inactive
13 | CC(C)c1ccc(/C=C/C(=O)Nc2ccc(CN3CCOCC3)cc2)cc1 | inactive
14 | COc1cccc(C2CC(c3c(-c4ccccc4)c4cc(Cl)ccc4[nH]c3=O)=NN2S(C)(=O)=O)c1OC (stereo unspecified) | inactive
15 | COc1ccc(NC(=S)Nc2ccc3nsnc3c2)cc1 | inactive
16 | O=[N+]([O-])c1cncc([N+](=O)[O-])c1Nc1cccc(O)c1 | inactive
